# According to PubChem BioAssay AID2284094 (EPA ToxCast):
# The source made the active and inactive calls. Rule for the calls: active = hit-call score of the fitted dose curve at least 0.9, where 1 is the maximum; inactive = score below 0.9.
# Molecular target: human VHR Phosphatase, DUSP3 (gene 1845) (UniProt P51452)
# Test: ERF_FR_ENZ_hDUSP3: Eurofins (ERF) Enzymatic Assay for human VHR Phosphatase
# Protocol: ERF_FR_ENZ_hDUSP3 is a biochemical, single-readout assay that uses extracted gene-proteins in a cell-free assay. Measurements were taken 0.5 hour after chemical dosing in a 96-well plate. See VHR Human Phosphatase Enzymatic Assay, PhosphataseProfiler.ERF_FR_ENZ_hDUSP3 is an assay component calculated from the ERF_FR_ENZ_hDUSP3 assay. It is designed to measure enzyme activity using a type of enzyme reporter as detected by fluorescence intensity with spectrophotometry technology.Data from the assay component ERF_FR_ENZ_hDUSP3 was analyzed at the assay endpoint, ERF_FR_ENZ_hDUSP3, in the positive analysis fitting direction relative to DMSO as the negative control and baseline of activity. Using a type of enzyme reporter, loss-of-signal activity can be used to understand changes in enzymatic activity as they relate to gene DUSP3. To generalize the intended target to other relatable targets, this assay endpoint is annotated to the […].
# Human recombinant protein phosphatase VHR expressed in E. coli is used. Test compound and/or vehicle is preincubated with 0.2 mU/ml enzyme for 15 minutes at 37C in modified HEPES buffer pH 7.2. The reaction is initiated by addition of 100 uM DiFMUP for 60 minutes. Determination of the amount of DiFMU formed is read spectrofluorimetrically at 358 nm/450 nm. Compounds are screened at 10 uM.
# human VHR Phosphatase, DUSP3 (gene 1845), sequence (P51452 whole entry, looked up): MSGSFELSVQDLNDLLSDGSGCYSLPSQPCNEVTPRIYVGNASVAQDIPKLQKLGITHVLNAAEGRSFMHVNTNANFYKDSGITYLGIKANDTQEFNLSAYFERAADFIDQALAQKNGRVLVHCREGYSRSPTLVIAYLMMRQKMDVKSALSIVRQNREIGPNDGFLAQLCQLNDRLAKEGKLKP
row,Compound,AC50
1,O=C(/C=C/c1ccc(O)cc1)CC(=O)/C=C/c1ccc(O)cc1,1.01 nM (active)
